# Reference: PubChem BioAssay (NCATS)
# Results filed as inconclusive are left out. Where a call stands in place of a potency, no number is given. The source made the active and inactive calls. Unless noted, the call rests on the fitted dose curve; in most records, active means well fitted curve in the direction sought with a large enough effect; inconclusive means small, poorly fitted or top-dose-only effect, or another doubt; inactive means no such curve, though single readings can be large; an effect the other way counts as inactive or inconclusive.
# Experiments:
# [1] = P-glycoprotein substrates identified in KB-8-5-11 adenocarcinoma cell line, qHTS therapeutic library screen (AID 1346987); further: nearly all actives have a fitted effect of over 65% in size; further: potency means the concentration at half of the fitted maximal effect
# How it was run: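 Steps: plate 500 KB-8-5-11 cells/well in DMEM + 10% FCS (colchicine removed); pin compounds in dose-response; incubate 72 h, 37 degree C, 5% CO2; add CellTiter-Glo, 5 min; read luminescence.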
# [2] = system: Zika virus NS2B-NS3 protease (unlinked complex); test: Primary screen GU Rhodamine qHTS for Zika virus inhibitors: Unlinked NS2B-NS3 protease assay (AID 1347159); further: nearly all actives have a fitted effect of over 60% in size
# How it was run: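 Percent inhibition derives from the 15-min fluorescence change (ex 480, em 540 nm), normalized to no-enzyme and no-inhibitor wells. Reactions contained 25 nM NS2B-NS3 complex and 1.5 microM substrate in 10 mM Tris-HCl pH 8.0.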
# [3] = Primary qHTS for inhibitors of nuclear receptor binding SET domain protein 2 (NSD2) in an isogenic RCH-ACV NSD2 p.E1099K mutant (9B) (AID 1645876); further: nearly all actives have a fitted effect of over 70% in size; further: potency means the concentration at half of the fitted maximal effect
# HEK293 = test: Cytotoxic Profiling of Annotated Libraries Using Quantitative High-Throughput Screening (AID 1296008); settings: Five cell lines viability, CellTiter-Glo ATP luminescence, 48-72 h; max response: stronger effect = lower value; further: nearly all actives have a fitted effect of over 60% in size; further: potency means the concentration at half of the fitted maximal effect
# How it was run: (§1)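 Cytotoxicity was measured as CellTiter-Glo ATP luminescence, read after 10 min at room temperature. Compound treatment of the cells lasted 48 or 72 hr at 37 degrees Celsius in a qHTS format.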
# HeLa = test: Primary qHTS to identify gynecologic anti-cancer compounds using libraries of approved drugs and bioactive compounds (AID 1345084); settings: Gynecologic cancer cell panel viability, ATPlite luminescence, 48 h; series mostly up to 57.5 µM; further: nearly all actives have a fitted effect of over 55% in size; further: potency means the concentration at half of the fitted maximal effect
# How it was run: (§2)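 Cells, 1,000 per well, plated 16 h, then exposed 48 h at 37 C to compounds. Viability by ATPlite luminescence after 15 min at room temperature.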
# [4] = P-glycoprotein substrates identified in KB-3-1 adenocarcinoma cell line, qHTS therapeutic library screen (AID 1346986); further: nearly all actives have a fitted effect of over 60% in size
# How it was run: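 Cells seeded 500/well in DMEM/10% FCS; compounds pinned in dose-response; 72 h incubation; CellTiter-Glo added, 5 min, luminescence. KB-8-5-11 run ±tariquidar to test reversal of P-gp resistance.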
# HaCat [5] = test: Cytotoxic Profiling of Annotated Libraries Using Quantitative High-Throughput Screening (AID 1296008); settings: Five cell lines viability, CellTiter-Glo ATP luminescence, 48-72 h; max response: stronger effect = lower value; further: nearly all actives have a fitted effect of over 60% in size; further: potency means the concentration at half of the fitted maximal effect
# How it was run: as §1
# NIH3T3 [6] = test: as above; settings: Five cell lines viability, CellTiter-Glo ATP luminescence, 48-72 h; max response: stronger effect = lower value
# How it was run: as §1
# HACAT [7] = test: qHTS assay to identify novel small-molecules to repurpose for Merkel cell carcinoma treatment (AID 1296009); settings: MCC and control cell lines, CellTiter-Glo viability, 72 h; at 44.8 µM (top of the series) unless noted; further: nearly all actives have a fitted effect of over 60% in size
# How it was run: (§3)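 72 hr, 37 degree celsius; NPC 8-pt / MIPE 11-pt dose response; compound pinned in DMSO; CellTiter-Glo, 10 min RT, luminescence; normalized to no-cell and DMSO controls.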
# NIH3T3 [8] = test: as above; settings: MCC and control cell lines, CellTiter-Glo viability, 72 h; at 44.8 µM (top of the series) unless noted
# How it was run: as §3
# SKOV3 = test: Primary qHTS to identify gynecologic anti-cancer compounds using libraries of approved drugs and bioactive compounds (AID 1345084); settings: Gynecologic cancer cell panel viability, ATPlite luminescence, 48 h; series mostly up to 57.5 µM; further: nearly all actives have a fitted effect of over 55% in size; further: potency means the concentration at half of the fitted maximal effect
# How it was run: as §2
# CRL-7250 = normal cell line; test: qHTS assay to identify novel small-molecules to repurpose for Merkel cell carcinoma treatment (AID 1296009); settings: MCC and control cell lines, CellTiter-Glo viability, 72 h; series mostly up to 92 µM; further: nearly all actives have a fitted effect of over 60% in size
# How it was run: as §3
# [9] = target: Cytochrome P450 2D6 (Homo sapiens) (UniProt P10635); test: Cytochrome P450 family 2 subfamily D member 6 (CYP2D6) small molecule antagonists: luciferase biochemical (cell-free) qHTS assay (AID 1645840; active means well fitted curve in the direction sought with a large enough effect in the repeat runs; an effect the other way counts as inactive or inconclusive; further: nearly all actives have a fitted effect of over 55% in size; further: potency means the concentration at half of the fitted maximal effect)
# Sequence of Cytochrome P450 2D6 (Homo sapiens) (P10635 whole entry, looked up): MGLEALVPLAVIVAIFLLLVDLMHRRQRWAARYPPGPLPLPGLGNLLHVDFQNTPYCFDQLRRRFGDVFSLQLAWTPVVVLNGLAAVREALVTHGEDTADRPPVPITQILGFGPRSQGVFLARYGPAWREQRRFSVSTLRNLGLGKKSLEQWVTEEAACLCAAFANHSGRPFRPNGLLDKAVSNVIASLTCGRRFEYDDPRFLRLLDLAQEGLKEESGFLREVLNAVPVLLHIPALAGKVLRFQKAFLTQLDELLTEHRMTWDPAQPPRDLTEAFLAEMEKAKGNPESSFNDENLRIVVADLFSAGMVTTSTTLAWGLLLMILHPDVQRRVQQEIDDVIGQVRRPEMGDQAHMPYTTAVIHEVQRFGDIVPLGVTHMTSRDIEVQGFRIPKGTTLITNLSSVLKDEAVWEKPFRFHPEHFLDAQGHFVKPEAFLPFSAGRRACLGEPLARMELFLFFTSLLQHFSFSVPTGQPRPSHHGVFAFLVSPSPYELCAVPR
# How it was run: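 P450-Glo luminescent screen: recombinant CYP2D6 enzyme–proluciferin substrate mix preincubated with compound 10 min at room temperature, then NADPH regeneration added for 1 h at room temperature. Detection reagent added for 20 min; luciferin light read as relative luminescence units.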
# [10] = target: Cytochrome P450 2C9 (Homo sapiens) (UniProt P11712); test: Cytochrome P450 family 2 subfamily C member 9 (CYP2C9) small molecule antagonists: luciferase biochemical (cell-free) qHTS assay (AID 1645842; active means well fitted curve in the direction sought with a large enough effect in the repeat runs; an effect the other way counts as inactive or inconclusive; further: nearly all actives have a fitted effect of over 55% in size; further: potency means the concentration at half of the fitted maximal effect)
# Sequence of Cytochrome P450 2C9 (Homo sapiens) (P11712 whole entry, looked up): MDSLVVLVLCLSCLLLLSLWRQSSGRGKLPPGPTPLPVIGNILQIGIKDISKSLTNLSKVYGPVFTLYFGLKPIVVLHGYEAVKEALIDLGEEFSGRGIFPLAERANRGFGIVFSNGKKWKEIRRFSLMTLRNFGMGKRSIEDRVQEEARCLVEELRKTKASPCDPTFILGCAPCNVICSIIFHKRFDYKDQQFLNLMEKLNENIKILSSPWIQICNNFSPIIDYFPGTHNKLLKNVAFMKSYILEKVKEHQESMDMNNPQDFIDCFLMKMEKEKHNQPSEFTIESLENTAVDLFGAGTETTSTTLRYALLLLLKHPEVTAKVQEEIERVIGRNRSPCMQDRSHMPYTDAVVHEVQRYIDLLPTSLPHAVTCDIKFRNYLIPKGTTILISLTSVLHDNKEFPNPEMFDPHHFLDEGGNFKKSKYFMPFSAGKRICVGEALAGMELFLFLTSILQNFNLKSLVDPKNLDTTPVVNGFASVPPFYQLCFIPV
# How it was run: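 Luminescence, after 20 min with luciferin detection reagent, reflected CYP2C9 turnover during a 1 h NADPH-driven reaction at 37C. Enzyme-substrate mix contained 0.4% bovine serum albumin and was preincubated with compound 10 min at room temperature.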
# [11] = Primary qHTS for inhibitors of nuclear receptor binding SET domain protein 2 (NSD2) in an RCH-ACV wild type WT cells (2C) (AID 1645877); further: nearly all actives have a fitted effect of over 70% in size; further: potency means the concentration at half of the fitted maximal effect
# [12] = target: Catechol O-methyltransferase (Homo sapiens) (UniProt P21964); test: Confirmatory Screen for Target Class Profiling of Small Molecule Inhibitors of Methyltransferases (AID 1745852); settings: MTase-Glo luminescence, SAH detection, recombinant enzyme; measured here: COMT max response; stronger effect = lower value
# Sequence of Catechol O-methyltransferase (Homo sapiens) (P21964 whole entry, looked up): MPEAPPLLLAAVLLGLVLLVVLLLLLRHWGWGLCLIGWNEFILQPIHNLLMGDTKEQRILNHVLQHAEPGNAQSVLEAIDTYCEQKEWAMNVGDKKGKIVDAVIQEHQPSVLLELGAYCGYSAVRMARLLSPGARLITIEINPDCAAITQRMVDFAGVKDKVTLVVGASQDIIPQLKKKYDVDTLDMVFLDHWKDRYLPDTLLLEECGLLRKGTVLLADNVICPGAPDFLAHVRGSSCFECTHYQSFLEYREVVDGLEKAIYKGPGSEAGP
# [13] = target: Guanidinoacetate N-methyltransferase (Homo sapiens) (UniProt Q14353); test: as above; settings: activity change, negative = inhibition: at 57.3 µM (top of the series) unless noted
# [14] = target: Nicotinamide N-methyltransferase (Homo sapiens) (UniProt P40261); test: as above; settings: MTase-Glo luminescence, SAH detection, recombinant enzyme; measured here: NNMT max response; stronger effect = lower value
# Sequence of Nicotinamide N-methyltransferase (Homo sapiens) (P40261 whole entry, looked up): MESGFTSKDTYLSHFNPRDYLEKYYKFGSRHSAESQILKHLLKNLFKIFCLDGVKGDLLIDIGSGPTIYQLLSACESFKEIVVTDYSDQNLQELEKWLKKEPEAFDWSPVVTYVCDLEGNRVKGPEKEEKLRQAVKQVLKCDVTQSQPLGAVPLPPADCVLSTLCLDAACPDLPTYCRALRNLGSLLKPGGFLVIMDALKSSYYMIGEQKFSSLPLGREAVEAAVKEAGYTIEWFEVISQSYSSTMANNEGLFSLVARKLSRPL
# [15] = target: Phenylethanolamine N-methyltransferase (Homo sapiens) (UniProt P11086); test: as above; settings: MTase-Glo luminescence, SAH detection, recombinant enzyme; measured here: PNMT max response; stronger effect = lower value
# Sequence of Phenylethanolamine N-methyltransferase (Homo sapiens) (P11086 whole entry, looked up): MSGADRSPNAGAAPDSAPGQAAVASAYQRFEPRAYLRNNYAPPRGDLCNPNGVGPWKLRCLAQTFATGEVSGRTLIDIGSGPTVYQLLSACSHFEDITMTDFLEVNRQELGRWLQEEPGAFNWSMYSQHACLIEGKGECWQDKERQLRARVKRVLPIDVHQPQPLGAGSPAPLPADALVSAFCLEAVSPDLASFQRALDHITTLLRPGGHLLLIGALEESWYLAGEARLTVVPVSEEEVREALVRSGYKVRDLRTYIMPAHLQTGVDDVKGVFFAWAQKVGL
smiles,measurement,setting,value
COc1cc(O)c2c(c1)CCC[C@@H](O)[C@H](O)C(=O)/C=C\C[C@H](C)OC2=O,Potency,[1],14.3 µM (active)
same,Potency,[2],inactive
same,Potency,[3],8.01 µM (active)
same,Potency,HEK293,6.4 µM (active)
same,Potency,HeLa,inactive
C/C=C(\C)C(=O)OC1CC2C(CC=C3CC(OC4CC(OC)C(OC5CC(OC)C(OC6CC(OC)C(OC7CC(OC)C(O)C(C)O7)C(C)O6)C(C)O5)C(C)O4)CCC32C)C2(O)CCC(C(C)=O)C12C (stereo not drawn),outcome,[4],inactive [at 9.29 µM]
same,outcome,[1],inactive [at 9.29 µM]
same,outcome,HaCat [5],inactive
same,outcome,NIH3T3 [6],inactive
same,outcome,HACAT [7],inactive [at 9.27 µM]
same,outcome,NIH3T3 [8],inactive [at 9.27 µM]
same,"activity change, negative = cytotoxicity",HeLa,9.98% [at 11.6 µM] (inactive)
same,"activity change, negative = cytotoxicity",SKOV3,-3.35% [at 11.6 µM] (inactive)
CC(=O)OC[C@]12[C@H](OC(C)=O)C(=O)[C@@H]3[C@@H](O)[C@@]14O[C@@]3(C)COC(=O)c1cccnc1[C@@H](C)[C@H](C)C(=O)O[C@@H]([C@H](OC(C)=O)[C@@H]2OC(C)=O)[C@]4(C)O,Potency,[1],inactive
same,Potency,[2],inactive
same,outcome,HaCat [5],inactive
same,max response,NIH3T3 [6],0.381% (inactive)
same,Potency,CRL-7250,inactive
same,outcome,HACAT [7],inactive [at 17.4 µM]
same,Potency,HeLa,inactive
same,Potency,SKOV3,inactive
C=C1C2(C)CC3C(C)(O)C4=CC(=O)OC(C)(C)C4=CCC3(C)C13C(=O)OC(C)C3(O)C2=O (stereo not drawn),Potency,[1],inactive
same,max response,HEK293,-2.5% (inactive)
same,max response,NIH3T3 [6],-1.67% (inactive)
same,Potency,HeLa,inactive
same,Potency,SKOV3,inactive
CN(C(=O)C(c1ccccc1)c1ccccc1)[C@H](CN1CC[C@H](O)C1)c1ccccc1,Potency,[2],inactive
same,Potency,[9],122 nM (active)
same,Potency,[10],inactive
same,outcome,HaCat [5],inactive
same,max response,NIH3T3 [6],3.64% (inactive)
same,Potency,CRL-7250,inactive
same,outcome,HACAT [7],inactive
same,Potency,HeLa,inactive
same,Potency,SKOV3,inactive
C[C@]12CC[C@H](O)C[C@@H]1CC[C@@H]1[C@@H]2CC[C@]2(C)C(=O)CC[C@@H]12,Potency,[4],inactive
same,Potency,[1],inactive
same,Potency,[3],inactive
same,Potency,[11],inactive
same,max response,HEK293,-15.1% (inactive)
same,max response,NIH3T3 [6],-0.109% (inactive)
same,Potency,HeLa,inactive
same,Potency,SKOV3,inactive
CCCCCn1cc(C(=O)Oc2cccc3cccnc23)c2ccccc21,Potency,[1],inactive
same,Potency,[2],inactive
same,Potency,[9],inactive
same,Potency,[10],3.38 µM (active)
same,max response,HaCat [5],2.86% (inactive)
same,max response,NIH3T3 [6],-5.3% (inactive)
same,Potency,CRL-7250,inactive
same,Potency,HeLa,inactive
same,Potency,SKOV3,inactive
CCOc1ccc(Oc2ccc(OCc3cc(F)ccc3F)cc2)c(N)c1,Potency,[1],inactive
same,Potency,[2],inactive
same,Potency,[10],10.7 µM (active)
same,max response,HaCat [5],-5.94% (inactive)
same,max response,NIH3T3 [6],-0.81% (inactive)
same,Potency,CRL-7250,inactive
same,Potency,HeLa,inactive
same,Potency,SKOV3,inactive
Cc1c(N[C@@H](c2nnc(-c3ccc(C#N)cc3)o2)[C@H](C)O)ccc(C#N)c1Cl,Potency,[1],inactive
same,max response,HaCat [5],-11% (inactive)
same,max response,NIH3T3 [6],4.88% (inactive)
same,Potency,CRL-7250,inactive
same,Potency,HeLa,inactive
same,Potency,SKOV3,inactive
CC(=O)O[C@H]1C[C@]2(O)[C@@H]3CC[C@@H]4C[C@@H](O)CC[C@]4(C)[C@H]3CC[C@]2(C)[C@H]1c1ccc(=O)oc1,Potency,[1],0.0517 µM (active)
same,Potency,[3],0.0459 µM (active)
same,Potency,[11],0.0578 µM (active)
same,Potency,HEK293,0.0461 µM (active)
same,max response,NIH3T3 [6],-9.3% (inactive)
same,Potency,HeLa,316 nM (active)
same,Potency,SKOV3,100 nM (active)
C[C@]12CC[C@H](O)C[C@@H]1CC[C@@H]1[C@@H]2CC[C@]2(C)[C@@H](C3=CC(=O)OC3)CC[C@]12O,Potency,[2],inactive
same,Potency,[3],2.84 µM (active)
same,Potency,[11],4.5 µM (active)
same,Potency,HEK293,5.08 µM (active)
same,max response,NIH3T3 [6],3.54% (inactive)
COC(=O)C12C(=O)C(C)(O)C(=O)C1(C)C(C)=CC1C34CCC(OC3=O)C(C)(C)C4CCC12C (stereo not drawn),Potency,[1],inactive
same,Potency,[2],inactive
same,Potency,[3],inactive
same,Potency,[11],inactive
same,max response,HEK293,-13.4% (inactive)
same,max response,NIH3T3 [6],-10.7% (inactive)
same,Potency,HeLa,inactive
same,Potency,SKOV3,inactive
CN1CCC2=C(C1)c1ccccc1Cc1ccccc12,Potency,[1],inactive
same,Potency,[2],inactive
same,Potency,[9],477 nM (active)
same,Potency,[10],inactive
same,outcome,HaCat [5],inactive
same,max response,NIH3T3 [6],0.135% (inactive)
same,Potency,CRL-7250,inactive
same,outcome,HACAT [7],inactive
same,Potency,HeLa,inactive
same,Potency,SKOV3,inactive
CCCN(CCC)[C@@H]1CCc2ccc3[nH]c(C#N)cc3c2C1,Potency,[4],inactive
same,Potency,[1],inactive
same,Potency,[2],inactive
same,Potency,[9],338 nM (active)
same,Potency,[3],inactive
same,Potency,[11],inactive
same,activity,[12],-0.359%
same,"activity change, negative = inhibition",[13],0%
same,activity,[14],-9.72%
same,activity,[15],-4.55%
same,outcome,HaCat [5],inactive
same,outcome,NIH3T3 [6],inactive
same,Potency,CRL-7250,inactive
same,outcome,HACAT [7],inactive
same,outcome,NIH3T3 [8],inactive
same,Potency,HeLa,inactive
CCN1C[C@]2(COC)CC[C@H](O)[C@@]34C5C[C@@H]6[C@@H](OC)C[C@@](OC(C)=O)(C5[C@@H]6OC(C)=O)[C@H]([C@H](OC)C23)[C@@H]14 (stereo partly drawn),Potency,[2],inactive
same,Potency,[3],inactive
same,Potency,[11],inactive
same,max response,HEK293,3.98% (inactive)
same,max response,NIH3T3 [6],2.14% (inactive)
same,Potency,HeLa,inactive
same,Potency,SKOV3,inactive
CC12CCC3C(C1)c1c(cc(O)c(C(=O)c4ccccc4)c1OC3(C)C)O2 (stereo not drawn),Potency,[1],inactive
same,Potency,[3],inactive
same,Potency,[11],inactive
same,max response,HaCat [5],-1.85% (inactive)
same,max response,NIH3T3 [6],3.12% (inactive)
same,Potency,CRL-7250,inactive
same,Potency,HeLa,inactive
same,Potency,SKOV3,inactive
CN1Cc2c(ccc3c2OCO3)[C@@H]2[C@H]1c1cc3c(cc1C[C@@H]2O)OCO3,Potency,[2],inactive
same,Potency,[3],2.84 µM (active)
same,Potency,[11],2.26 µM (active)
same,Potency,HEK293,3.6 µM (active)
same,Potency,NIH3T3 [6],2.55 µM (active)
same,Potency,HeLa,3160 nM (active)
